Laboratory results published in ChEMBL document CHEMBL3988442, “University of Dundee, Small-Polar-MMV Screening Library” (2021).
About 13,000 (27%) of roughly 48,000 compounds showed an effect of 50% or more. The list shows a part of the results.

Tested on: Wolbachia pipientis
Assay: Anti-Wolbachia Cell-Based Screen
Assay type: functional
Set-up: scale not given: in the data most compounds retested in dose-response had high values
Conditions: 5 µM

First: CC(C)n1cc2cc(NC(=O)Cn3cnnn3)ccc2n1
Second: O=C1COc2ccccc2N1CCCn1cnnn1
The “Percent Effect” value of the first is higher: 0.8884% for the first, -11.05% for the second.

Compared with `O=C1NCCCCC1NC(=O)C1(Oc2ccc(Cl)cc2)CCNCC1` (configuration not stated), `O=C1CCC2(CCNCC2)CN1CCCOc1cccnc1` is lower in “Percent Effect” value: 4.291% for the first, -10.24% for the second.

Going from `CCOc1ccccc1NC(=O)NCC(C)(O)CCSC` (configuration not stated) to `CCOc1ccc(NC(=O)c2[nH]c(C)cc2C)cc1CO`, the “Percent Effect” value falls from -5.529% to -6.246%.

Going from `CC(C)C(=O)NC1CCCc2nc(N3CCOCC3)ncc21` (configuration not stated) to `CCC(CC)C(=O)NC1CCCc2nc(N3CCOCC3)ncc21` (configuration not stated), the “Percent Effect” value rises from 72.33% to 97.19%.

Going from `CC(CNC(=O)c1nc(N2CCOCC2)ncc1Cl)c1ccccc1` (configuration not stated) to `CN(C)C(CNC(=O)c1nc(N2CCOCC2)ncc1Cl)c1ccco1` (configuration not stated), the “Percent Effect” value rises from -18.26% to -7.125%.

Going from `Cc1cnc(N2CCC3(CC2)CC(NC(=O)C(C)C)CO3)nc1` (configuration not stated) to `COc1cnc(N2C[C@@H](CN3CCOCC3)[C@@H](CO)C2)nc1`, the “Percent Effect” value rises from -15.93% to -6.772%.

Compared with `CC(C)n1c(C2CCCN(CC(=O)NC(N)=O)C2)nc2ccccc21` (configuration not stated), `CC(C)n1c(C2CCCN(CC(=O)NC3CC3)C2)nc2ccccc21` (configuration not stated) is higher in “Percent Effect” value: -22.16% for the first, -1.015% for the second.

Going from `Cc1cc(C)n(C2CCN(Cc3c(-c4cc(C)on4)nn(C)c3Cl)C2)n1` (configuration not stated) to `Cc1nc(CN(C)C2CCN(Cc3nc4c(F)cccc4[nH]3)C2)no1` (configuration not stated), the “Percent Effect” value rises from 0.03188% to 95.7%.

First: CN(C)C(=O)Cc1ccccc1NCc1cccc(F)c1F
Second: O=C(O)c1ccc(S(=O)(=O)Nc2ccccc2F)c(F)c1
The “Percent Effect” value of the first is lower: -19.09% for the first, -2.05% for the second.

First: Cc1csc(CNC(=O)N(C)Cc2cnn(C)c2)n1
Second: Cn1cc(CC2CCN(C(=O)NCc3csc(C4CC4)n3)C2)cn1 (configuration not stated)
The “Percent Effect” value of the first is lower: 7.256% for the first, 102.9% for the second.

Compared with `CC(C)Cc1cc(C(=O)N2CCC(Cc3cnn(C)c3)C2)cc(O)n1` (configuration not stated), `CC(C)c1cc(CNC(=O)N2CCC(Cc3cnn(C)c3)C2)on1` (configuration not stated) is higher in “Percent Effect” value: 0.7528% for the first, 2.959% for the second.

Compared with `COCc1csc(NC(=O)N2CCC(Cc3cnn(C)c3)C2)n1` (configuration not stated), `COCc1csc(NC(=O)NCc2ccsc2)n1` is lower in “Percent Effect” value: 102.3% for the first, -7.736% for the second.

Going from `CC(C)CC(NC(=O)CN(C)C(=O)c1ccco1)c1cccs1` (configuration not stated) to `COCCn1c(C(=O)NCC(C)C(=O)O)cc2ccccc21` (configuration not stated), the “Percent Effect” value falls from 25.03% to 18.09%.

Compared with `O=C(CCCc1cn[nH]c1)N1C[C@@H](CN2CCOCC2)[C@@H](CO)C1`, `O=C(CCc1cn[nH]c1)N1C[C@@H](CN2CCCCCC2)[C@@H](CO)C1` is lower in “Percent Effect” value: 24.78% for the first, 3.932% for the second.

First: CC(C)c1ncc(CN2C[C@@H](CN3CCCCC3)[C@@H](CO)C2)cn1
Second: OC[C@H]1CN(Cc2c(Cl)cncc2Cl)C[C@H]1CN1CCCCCC1
The “Percent Effect” value of the first is higher: -5.957% for the first, -60.78% for the second.

First: CC(=O)c1ccc(CN2C[C@@H](CN3CCC(O)CC3)[C@@H](CO)C2)cc1
Second: CC(=O)c1cc(CN2C[C@@H](CN3CCC(O)CC3)[C@@H](CO)C2)n(C)c1
The “Percent Effect” value of the first is lower: -12.65% for the first, 12.27% for the second.

Going from `NC(=O)c1csc(N2C[C@@H](CN3CCCCC3)[C@@H](CO)C2)n1` to `CN1CCCN(C[C@@H]2CN(c3nc(C(N)=O)cs3)C[C@@H]2CO)CC1`, the “Percent Effect” value rises from 104.1% to 120.2%.

First: NC(=O)c1csc(N2C[C@@H](CN3CCC(O)CC3)[C@@H](CO)C2)n1
Second: NC(=O)c1csc(N2C[C@@H](CN3CCOCC3)[C@@H](CO)C2)n1
The “Percent Effect” value of the first is lower: 99.75% for the first, 103.5% for the second.

First: CN(C)Cc1nnc(C2CCCN(c3nc(C(N)=O)cs3)C2)n1C (configuration not stated)
Second: CCc1nccn1C1CCCN(C(=O)c2ccc3nnc(C)n3c2)C1 (configuration not stated)
The “Percent Effect” value of the first is lower: 10.64% for the first, 92.62% for the second.

Going from `OCc1csc(N2C[C@@H](CN3CCCCCC3)[C@@H](CO)C2)n1` to `Cc1nc(N2C[C@@H](CN3CCCN(C)CC3)[C@@H](CO)C2)c2sccc2n1`, the “Percent Effect” value falls from 103.7% to 6.466%.

First: CCc1cc(C(=O)N2CCc3c(ncn3CCc3ccccc3)C2)[nH]n1
Second: Cc1nc(C)n(C2CCCN(C(=O)c3cc4ccccc4n3C)C2)n1 (configuration not stated)
The “Percent Effect” value of the first is lower: 0.9556% for the first, 8.769% for the second.

Going from `CC(C(=O)NC1(C#N)CCCCC1)N1CCc2c(ncn2C2CC2)C1` (configuration not stated) to `CC1(C)[C@H]2CC=C(CN3CCCn4nc(CCC(=O)O)cc4C3)[C@@H]1C2`, the “Percent Effect” value falls from 2.173% to 1.513%.

Going from `Cc1ccc(F)c(NC(=O)CCC(=O)N(C)Cc2nc(C)c[nH]2)c1` to `Cc1cc(=O)[nH]c(NCCNC(=O)C(c2ccc(F)cc2)N(C)C)n1` (configuration not stated), the “Percent Effect” value rises from -39.22% to 1.725%.

Going from `CN(C)C(CNS(=O)(=O)c1cnn(C)c1)c1cccc(F)c1` (configuration not stated) to `Cc1ccc(F)cc1S(=O)(=O)N(C)CC(N)=O`, the “Percent Effect” value falls from 6.578% to 2.56%.

First: N#Cc1ccc(OC2CCN(C(=O)c3ccc(Br)o3)CC2)nc1
Second: O=C(Cc1ccc(F)cc1)NCC1CCN(Cc2ccsc2)CC1
The “Percent Effect” value of the first is lower: 22.17% for the first, 152.7% for the second.

Compared with `Cc1nc(N2C[C@@H](CN3CCCN(C)CC3)[C@@H](CO)C2)c2ccsc2n1`, `Cc1nc(CN2CCCN(Cc3nc4c(F)cccc4[nH]3)CC2)no1` is higher in “Percent Effect” value: 13.06% for the first, 93.2% for the second.

Compared with `Cc1cnn(C2CN(CC(O)c3ccc(F)cc3)C2)c1` (configuration not stated), `Cc1cc(CN2CCC(CNC(=O)Cc3ccc(F)cc3)C2)[nH]n1` (configuration not stated) is higher in “Percent Effect” value: 3.544% for the first, 4.609% for the second.

Going from `O=C1O[C@@H]2CN(c3cnccn3)C[C@@H]2N1CCCc1ccc(F)cc1` to `Cc1cnc(CN(C)C2CCN(Cc3nc4ccccc4n3C)C2)o1` (configuration not stated), the “Percent Effect” value falls from 20.37% to 4.653%.

First: COc1c(C)cnc(CN(C)C(=O)c2ccccc2F)c1C
Second: Cc1cc(CN(C)C(=O)c2ccc(F)cc2Br)no1
The “Percent Effect” value of the first is higher: -7.265% for the first, -8.681% for the second.

Compared with `N#Cc1cccc(NS(=O)(=O)c2ccc(C(=O)O)cc2F)c1`, `O=C(O)c1ccc(S(=O)(=O)Nc2cccc(CC(F)(F)F)c2)c(F)c1` is lower in “Percent Effect” value: 100.6% for the first, -7.999% for the second.

Going from `O=C(O)c1ccc(S(=O)(=O)Nc2ccc(Cl)c(F)c2)c(F)c1` to `Cc1cc(NS(=O)(=O)c2ccc(C(=O)O)cc2F)ccc1F`, the “Percent Effect” value rises from 4.995% to 102.3%.

Compared with `Cc1ccccc1NS(=O)(=O)c1ccc(C(=O)O)cc1F`, `CNC(=O)c1ccc(-c2ccccc2)n1C` is lower in “Percent Effect” value: 0.9629% for the first, -8.126% for the second.

Compared with `COc1ccc(CN(C)C(=O)NC(C)c2nncn2C)cc1F` (configuration not stated), `CCn1ncnc1C(C)NC(=O)COc1ccc(Cl)cc1Cl` (configuration not stated) is higher in “Percent Effect” value: -30.44% for the first, -23.74% for the second.

Going from `CCSc1ccccc1C(=O)NCC1CCN(Cc2ccsc2)CC1` to `O=C(Cc1ccccc1Cl)NCC1CCN(Cc2ccsc2)CC1`, the “Percent Effect” value falls from 107.8% to 104.9%.

Going from `COCC(=O)NCC1CCN(Cc2ccsc2)CC1` to `CCOCC(=O)NCC1CCN(Cc2ccsc2)CC1`, the “Percent Effect” value rises from 155% to 164%.

First: CC(c1ccccc1)N1CCC(NC(=O)CCc2ccsc2)CC1 (configuration not stated)
Second: O=C(CCSc1ccccc1)NCC1CCN(Cc2ccsc2)CC1
The “Percent Effect” value of the first is lower: 5.953% for the first, 78.72% for the second.

Going from `O=C(NCC1CCN(Cc2ccsc2)CC1)NC1CC1` to `O=C(NCc1ccccc1)NCC1CCN(Cc2ccsc2)CC1`, the “Percent Effect” value rises from 4.525% to 116.2%.

Going from `CSc1cccc(CN2CCC(CCC(=O)NCCN(C)C)CC2)c1` to `COCCNC(=O)CCC1CCN(Cc2cccc(SC)c2)CC1`, the “Percent Effect” value rises from -5.054% to 4.456%.

Going from `O=C(COc1ccccc1)NCC1CCN(Cc2ccsc2)CC1` to `Cc1ccccc1CN1CCC(CNC(=O)Cn2cncn2)CC1`, the “Percent Effect” value falls from 115.8% to 9.92%.

Compared with `CCC(CC)c1nnc(NC(=O)N2CCCC(NC(C)=O)C2)s1` (configuration not stated), `CCNC(=O)N1CCC(NC(=O)NCCc2ccc(C)cc2C)C1` (configuration not stated) is higher in “Percent Effect” value: -9.059% for the first, 5.947% for the second.

First: CN(Cc1cc(C(C)(C)C)n[nH]1)Cc1c[nH]nc1-c1ccc(F)cc1
Second: Cc1cnc(CN(C)C2CCN(Cc3nc4c(F)cccc4[nH]3)C2)o1 (configuration not stated)
The “Percent Effect” value of the first is lower: -14.5% for the first, 88.38% for the second.

Going from `O=C(NCCCC(=O)N1Cc2ccccc2C1)NCc1ccsc1` to `O=C(NCC1(CO)CC1)c1cccc2ccccc12`, the “Percent Effect” value falls from 1.068% to -22.57%.

Going from `O=C(Cn1cncn1)NCC1CCN(Cc2ccccc2Cl)CC1` to `CN1CCC(CNC(=O)Cc2ccc(N(C)C)cc2)CC1`, the “Percent Effect” value rises from -9.372% to -0.2873%.

Going from `Cc1nc(CN2CCN(C(=O)CC(C)(C)c3ccccc3)CC2)no1` to `CNC(=O)c1cccc(CN2CCC(N(C)Cc3ncc(C)o3)C2)c1` (configuration not stated), the “Percent Effect” value rises from 6.376% to 18.32%.

Compared with `CCc1nc(CN2CCCC(Nc3ncnc4ccsc34)C2)no1` (configuration not stated), `CCc1ncc2c(n1)CN(Cc1nc3c(F)cccc3[nH]1)CC2` is lower in “Percent Effect” value: 25.2% for the first, -2.409% for the second.

Going from `O=C(O)C(F)(F)F.O=S(=O)(C1CC1)N1CCC2(CC1)CN(Cc1nccs1)CCO2` to `Cc1sc2nc(C(F)(F)F)nc(N3CCN(S(C)(=O)=O)CC3)c2c1C`, the “Percent Effect” value falls from 4.912% to 0.8403%.

Going from `COCCN1CC(c2nc(CSC)no2)CCC1=O` (configuration not stated) to `CCc1nccn1C1CCCN(C(=O)c2ccc(C(N)=O)cn2)C1` (configuration not stated), the “Percent Effect” value falls from 7.021% to 6.395%.

First: CCc1nccn1C1CCCN(C(=O)c2ccc3[nH]c(=O)[nH]c3c2)C1 (configuration not stated)
Second: Cc1nccn1C1CCCN(C(=O)c2ccc3nnc(C)n3c2)C1 (configuration not stated)
The “Percent Effect” value of the first is lower: 0.4559% for the first, 98.33% for the second.

Going from `Cc1nc(C)c(C(=O)N2CCc3c(Cl)cccc32)o1` to `Cc1ncc2c(n1)CN(Cc1nc3c(F)cccc3[nH]1)CC2`, the “Percent Effect” value rises from -6.606% to -1.881%.

Compared with `O=C1NC(c2ccccc2)=N[C@@]12CC[C@@H]1CN(Cc3ccco3)C[C@@H]12`, `Cn1c(C(=O)NCC2(N)CCCC2)cc2ccccc21` is higher in “Percent Effect” value: 9.656% for the first, 105.3% for the second.

First: CNC(=O)c1cc2ccccc2n1C
Second: CC(C)NC(=O)c1n[nH]c(-n2cnnc2)n1
The “Percent Effect” value of the first is higher: 113.9% for the first, -2.794% for the second.
